Assay outcomes as filed in PubChem BioAssay.
This is a sample that favours compounds with a hit; in the whole collection about 2.4% have one here.
FEN1 inhibitor – human FEN1 inhibition; P39748; Recombinant FEN1 flap cleavage, fluorescence, 15 min; Potency, µM (top dose mostly 114 µM), actives largely listed as inhibitors; hit rate 0.35% among 390,000; AID 588795; further: nearly all actives have a fitted effect of over 65% in size
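Steps: FEN1 (10 nM) dispensed; compound added by pin tool; 15 min at room temperature; substrate added to 50 nM final; reads at 0 min and 15 min; data normalized and fitted (four-parameter Hill).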
Pol kappa inh-1 – blocks human DNA polymerase kappa activity; purified Pol kappa, fluorescent DNA synthesis assay, 10 min; hit rate 0.53% among 400,000; Q9UBT6; AID 588579; Potency, µM (titrated, usually from 107 µM), hits mostly inhibitors
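Kinetic fluorescence readout at 0 and 10 min followed reaction start with substrate at 50 nM final. Beforehand, enzyme (10 nM Pol kappa) stood 15 min with compound at room temperature; buffer-only wells were negative controls.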
TDP1 inh – TDP1 (human) enzyme inhibition. recombinant TDP1, AlphaScreen DNA substrate cleavage. Potency, µM (doses to about 130 µM), usual class: inhibitors. hit rate 0.28% among 350,000; further: nearly all actives have a fitted effect of over 40% in size
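Here, a 5' biotin and 3' phosphotyrosine-FITC DNA oligonucleotide reports Tdp1 activity: intact substrate bridges AlphaScreen beads, while cleavage leaves a 3' phosphate and drops signal. All incubations at room temperature.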
Pol eta inh-1 – DNA polymerase eta (human) inhibition; Q9Y253; recombinant Pol eta, fluorescent DNA replication assay; Potency, µM (series often up to 114 µM), most hits filed as inhibitors; hit rate 1.2% among 390,000; AID 588591
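Pol eta at 10 nM preincubated with compounds 15 min at room temperature; reaction started with fluorescent substrate (50 nM final) and read kinetically at 0 and 10 min.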
Pol beta inh – blocks human DNA polymerase beta activity; P06746; Pol beta primer extension/strand displacement, fluorescence kinetic; Potency, µM (highest dose often 114 µM), usual class: inhibitors; hit rate 1.3% among 340,000; AID 485314
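Preincubation: enzyme (10 nM) with compound, 15 min, RT. Reaction: substrate added to 50 nM final. Reads: 0 and 10 min. Analysis: normalized, Hill fit.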
Pol iota inh – blocks human DNA polymerase iota activity | hit rate 1% among 390,000 | AID 588590 | Pol iota fluorescent replication assay, 10 min | Q9UNA4 | Potency, µM (highest dose often 115 µM), hits mostly inhibitors
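Fluorescent replication assay read twice, at 0 min and 10 min after adding 50 nM (final) substrate. Enzyme (10 nM) and compounds were first incubated 15 min at room temperature; enzyme-free buffer wells were negative controls.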
PGK validate – TbPGK inhibition, hit validation; Potency, µM (titrated, usually from 57.5 µM), hits mostly inhibitors; TbPGK coupled GAPDH assay, Kinase-Glo luminescence; hit rate 79% among 500; AID 686980; shares compounds with Pol kappa inh-1; further: nearly all actives have a fitted effect of over 65% in size
Target sequence (P07378 whole entry, looked up): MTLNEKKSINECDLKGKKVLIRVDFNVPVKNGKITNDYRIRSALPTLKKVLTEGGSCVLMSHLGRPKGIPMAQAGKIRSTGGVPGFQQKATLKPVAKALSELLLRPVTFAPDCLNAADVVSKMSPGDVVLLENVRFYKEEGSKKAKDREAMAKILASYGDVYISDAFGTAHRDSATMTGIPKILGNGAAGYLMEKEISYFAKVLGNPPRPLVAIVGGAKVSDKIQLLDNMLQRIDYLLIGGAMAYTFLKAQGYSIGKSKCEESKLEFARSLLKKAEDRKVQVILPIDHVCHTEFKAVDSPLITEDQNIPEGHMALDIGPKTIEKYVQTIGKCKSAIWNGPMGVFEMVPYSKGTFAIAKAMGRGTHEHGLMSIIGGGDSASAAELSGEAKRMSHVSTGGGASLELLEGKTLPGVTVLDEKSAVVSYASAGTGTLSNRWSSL
POLI cherry-pick – Inhibitors of human DNA polymerase iota, confirmation | shares compounds with Pol kappa inh-1 | Pol iota primer extension, TAMRA/BHQ fluorescence | Potency, µM, usual class: inhibitors | hit rate 77% among 1,500
Pol kappa inh-2 – confirmation of human DNA polymerase kappa inhibitors. shares compounds with Pol eta inh-1. purified Pol-kappa, fluorescent strand-displacement substrate. Potency, µM, hits mostly inhibitors. hit rate 76% among 920
Pol eta inh-2 – Pol eta (human) inhibition, cherry-pick confirmation; shares compounds with Pol eta inh-1; Pol eta primer extension, TAMRA/BHQ fluorescence, 10 min; Potency, µM, usual class: inhibitors; hit rate 64% among 2,600
Numbers stand for hits; 0 = inactive; ? = inconclusive; - = not tested or not shown. The call rests on the fitted dose curve; in most records, active means well fitted curve in the direction sought with a large enough effect; inconclusive means small, poorly fitted or top-dose-only effect, or another doubt; inactive means no such curve, though single readings can be large; an effect the other way counts as inactive or inconclusive.

SMILES	FEN1 inhibitor	Pol kappa inh-1	TDP1 inh	Pol eta inh-1	Pol beta inh	Pol iota inh	POLI cherry-pick	Pol kappa inh-2	Pol eta inh-2	others
Cc1nc2ccc(C(=O)O)cc2c2c1CC(C)S2 (stereo not given)	?	32µM	20µM	2.5µM	22µM	5µM	19	-	9.5
Cc1ccc(-c2nc3c(c(SCC(=O)Nc4cccc(C(=O)O)c4)n2)Cc2cccc(C)c2O3)cc1	?	?	-	-	1.8µM	?	8.4	3.8	85
Cc1ccccc1NC(=O)c1cc(-c2ccco2)nc2ccccc12	0	89µM	-	45µM	-	40µM	53	-	48
C=CCOC(=O)C1=C[C@@H](c2ccc(Br)cc2)C[C@@H](OCc2ccc(CO)cc2)O1	0	0	0	0	0	0	-	-	-
CC(=O)N1CCOc2ccc(S(=O)(=O)NCCc3ccc(S(N)(=O)=O)cc3)cc21	0	0	0	0	0	0	-	-	-
COc1ccc(NC(=O)c2cccc3c2C(=O)N(C2CCCCC2)C3)cc1	0	0	0	0	0	0	-	-	-
O=S1(=O)N=C(Oc2ccccc2C(F)(F)F)c2ccccc21	-	-	0	-	-	-	-	-	-
COC(=O)C1CCN(C(=O)c2cc(-c3ccco3)nc3ccccc23)CC1	40µM	22µM	-	8.9µM	-	?	8.4	9.5	15	PGK validate=13µM
CCCCN(C)C(=O)CN1C(=O)CCn2nc(-c3cn(C)c4ccccc34)cc21	0	0	0	0	0	0	-	-	-
COc1ccc(NC(=O)C2=C(C)Nc3nc(SCc4ccccc4C)nn3C2c2cc(OC)c(O)c(OC)c2)cc1 (stereo not given)	0	0	0	?	8.9µM	28µM	?	?	-
O=C(Nc1ccc(-c2nc3ccccc3[nH]2)cc1)c1ccc(C(F)(F)F)cc1	-	-	-	-	-	-	?	-	-
O=S1(=O)N=C(Oc2ccc(Cl)cc2)c2ccccc21	-	-	0	-	-	-	-	-	-
Oc1ccc(-c2csc(-c3cccnc3)n2)cc1O	0	31.6µM	-	25.1µM	?	28.2µM	84.4	-	?
O=C(O)C(C(=O)/C=C/c1ccco1)=C1SCCS1	0	44.7µM	20µM	8.91µM	25.1µM	3.98µM	53.2	-	47.8
CCOc1ccc2oc(=O)cc(CN3CCN(c4ccc(Cl)cc4)CC3)c2c1	0	0	0	0	0	0	-	-	-
O=C(NN1C(=O)/C(=C/C=C/c2ccco2)SC1=S)c1ccncc1	7.1µM	3.2µM	-	1.4µM	?	1.3µM	6.7	3.8	3.4	PGK validate=3.3µM
COc1cc(OC)c(NC(=O)c2cc(C(C)=O)n3ccccc23)cc1Cl	0	0	0	0	0	0	-	-	-
Cc1cccc2sc(NC(=O)C3CCN(S(=O)(=O)c4cc([N+](=O)[O-])ccc4Cl)CC3)nc12	0	79µM	0	11µM	?	25µM	?	-	76
O=C1c2ccccc2C(=O)N1c1cccc2cnccc12	-	-	0	-	-	-	-	-	-
Cc1ccc2nc(-c3ccc(NC(=O)CSc4nc(N)cc(=O)[nH]4)cc3)sc2c1	0	0	-	0	0	0	-	-	-
CC(C)CCNC(=O)c1ccc(Cn2c(=O)c3cccn3c3cccnc32)cc1	0	0	0	0	0	0	-	-	-
COc1ccc(OC)c(/C=N/c2oc(-c3ccco3)c(-c3ccco3)c2C#N)c1	0	79.4µM	0	79.4µM	44.7µM	?	37.7	-	47.8
COc1ccc(C(CC(=O)N2CCCC2)c2c(OC)cc(OC)c3c(-c4ccccc4)cc(=O)oc23)cc1 (stereo not given)	0	79.4µM	7.94µM	?	35.5µM	70.8µM	33.6	-	75.7
COc1ccc(C(=O)c2cn(CC(=O)Nc3ccc4c(c3)OCCO4)c3ccc(OC)cc3c2=O)cc1	40µM	?	-	?	8.9µM	14µM	7.5	6	?
CN(C)c1ccc(/C=C/c2ccnc3ccc(N)cc23)cc1	0	0	-	-	-	0	-	-	-
SMILES	FEN1 inhibitor	Pol kappa inh-1	TDP1 inh	Pol eta inh-1	Pol beta inh	Pol iota inh	POLI cherry-pick	Pol kappa inh-2	Pol eta inh-2	others
Cc1ccc2c(c1)c(=O)c1c3n2CCN(C(=O)CCl)C3CC1 (stereo not given)	?	0	-	6.3µM	16µM	?	60	-	60
O=C(CSc1nccc(=O)[nH]1)N1N=C2/C(=C/c3ccco3)CCCC2C1c1ccco1 (stereo not given)	0	?	?	25µM	28µM	45µM	38	-	30
O=C1c2cc([N+](=O)[O-])cc3cc([N+](=O)[O-])cc(c23)C(=O)N1c1ccccn1	?	?	0	15.8µM	?	?	67	21.2	30.1
C=C(C)C(=O)Nc1cccc(C2=NOC3(C2)C[C@@H](C(N)=O)N(C(=O)CCCCC)C3)c1 (stereo not given in full)	25.1µM	7.94µM	39.8µM	1.41µM	2µM	8.91µM	18.9	-	3.01	PGK validate=0.58µM
CCCCN(C)CCCNC(=O)Cn1ncc2c3ccccc3n(Cc3cccc(Cl)c3)c2c1=O	0	0	0	0	0	0	-	-	-
COc1ccccc1/C=C1/C(=O)N(c2ccccc2)N=C1C	?	0	-	0	0	?	-	-	-
COC(=O)C1=C(CS(=O)(=O)c2cc(Cl)ccc2OC)NC(=O)NC1c1ccccc1 (stereo not given)	0	0	0	?	0	0	-	-	-
COc1ccc(-c2onc(C)c2-c2ccccc2)c(O)c1	0	0	0	0	0	0	-	-	-
COc1cccc(NS(=O)(=O)c2ccc3[nH]cc(C(=O)NC4CC4)c(=O)c3c2)c1	0	0	0	0	0	0	-	-	-
COc1ccc(C(=O)c2sc3nc(-c4ccccc4)ccc3c2N)cc1OC	?	?	0	?	13µM	?	?	-	67
COc1ccc(/C=C/C(=O)OCC(=O)NCc2ccco2)cc1OC	0	?	?	50µM	40µM	22µM	?	-	?
Cn1c(SCC(=O)N/N=C/C=C\c2ccco2)nc2ccccc21	?	28µM	0	22µM	45µM	13µM	?	67	67
Cc1ccc(-n2c(C)nc3oc4ccccc4c(=O)c3c2=O)cc1	0	?	0	79µM	40µM	?	24	-	38
COc1ccc(-c2nn(-c3ccccc3)cc2C(=O)O)cc1	0	0	0	0	0	0	-	-	-
Cc1ccc(SC2=C(N(C)C)C(=O)c3ccccc3C2=O)cc1	0	0	-	8.9µM	-	20µM	?	-	76
